Only some compounds are listed: those with a hit (about 5.9% of all), similar ones and a draw of the others.
TGFb inhibitor = TGF-b pathway inhibition | HepG2 CAGA-GFP TGF-b/SMAD3 reporter, GFP fluorescence, 18 h; TGF-beta stimulated, 500 pg/mL final | Potency, µM (titrated, usually from 46.1 µM), for the others: at the highest dose activity, negative = inhibition, actives largely listed as inhibitors | hit rate 1.2% among 410,000 | AID 588855; further: on the % scale 0 is the no-effect control and ±100 the full control effect; nearly all actives have a fitted effect of over 65% in size
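Read-out: total well GFP (ex488/em500-530) summed from mean per-cell fluorescence. Cells: HEPG2 CAGA-GFP, 1% FBS DMEM, 18 h at 37 degrees C with 500 pg/mL final TGF-beta. Unstimulated wells served as the full-inhibition control; stimulated DMSO wells = 0%.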
KB-V1 MDR tox = kills drug-selected multidrug resistant KB-V1 cells; KB-V1 MDR cells viability, CellTiter-Glo, 72 h; Potency, µM (top dose mostly 46.1 µM), most hits filed as cytotoxic; hit rate 3.4% among 400,000; further: on the % scale 0 is the no-effect control and ±100 the full control effect; nearly all actives have a fitted effect of over 60% in size
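Cytotoxicity via CellTiter-Glo luminescence after 72 h compound exposure at 37 degrees C. Cells: drug-selected KB-V1 line, DMEM phenol-red free plus 10% FBS. Compounds tested at multiple concentrations; normalized data fitted to concentration-effect curves.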
KB-3-1 cytotox = kills parental KB-3-1 adenocarcinoma cells. KB-3-1 viability, CellTiter-Glo ATP luminescence, 72 h. Potency, µM (titrated, usually from 46.1 µM), usual class: cytotoxic. hit rate 1.4% among 400,000. AID 1347075; further: on the % scale 0 is the no-effect control and ±100 the full control effect; nearly all actives have a fitted effect of over 60% in size
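Using CellTiter-Glo luminescence, growth of non-resistant KB-3-1 adenocarcinoma cells is assessed 72 h after pin-tool compound addition at 37 °C. Normalized responses across the concentration series yield fitted curves.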
ATXN2 expr inh = ATXN2 expression inhibition | HEK-293 ATXN2-luciferase reporter, luminescence, 24 h | Potency, µM (top dose mostly 57 µM), for the others: at the highest dose activity change, negative = inhibition, most hits filed as inhibitors | hit rate 0.72% among 360,000; further: on the % scale 0 is the no-effect control and ±100 the full control effect; nearly all actives have a fitted effect of over 55% in size
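qHTS (up to 57 uM final) was run with 24 h compound exposure of reporter cells at 37 °C. Each well was multiplexed: SteadyGlo luminescence measured ATXN2-luciferase expression after a fluorogenic Gly-Phe-AFC viability readout (25 uM final).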
ATXN viability = cell viability loss in ATXN counter-screen; AID 651635; Potency, µM (doses to about 56.7 µM), most hits filed as cytotoxic; S2 cells (HEK-293 line with an ATXN2-luciferase reporter) viability, CellTiter-Fluor protease fluorescence, 24 h; hit rate 0.49% among 400,000; further: nearly all actives have a fitted effect of over 40% in size
HepG2 tox = kills HepG2 cells in TGF-b inhibitor counter-screen; AID 588856; hit rate 0.76% among 410,000; Potency, µM (series often up to 46.1 µM), inactives show at the top dose activity change, negative = cytotoxicity, hits mostly cytotoxic; HepG2 CAGA-GFP viability, ATP luminescence, 18 h
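CellTiter-Glo luminescence gave cytotoxicity after 18 hours at 37 degrees C. The cells were HepG2 CAGA-GFP in 1% FBS DMEM, stimulated with 500 pg/mL TGF-beta after compound addition. %Activity was normalised to no-cell wells (complete cell-killing) and DMSO (no toxicity), and curves were fitted and classified.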
* = called active by the depositor; i = inactive; ? = inconclusive; . = no result given; ! = not confirmed by another sample. The call rests on the fitted dose curve; in most records, active means well fitted curve in the direction sought with a large enough effect; inconclusive means small, poorly fitted or top-dose-only effect, or another doubt; inactive means no such curve, though single readings can be large; an effect the other way counts as inactive or inconclusive. Potency means the concentration at half of the fitted maximal effect.

SMILES	TGFb inhibitor	KB-V1 MDR tox	KB-3-1 cytotox	ATXN2 expr inh	ATXN viability	HepG2 tox
O=S(=O)(Nc1cccc(-n2cnnn2)c1)c1ccccc1	1%	i	i	.	i	-14%
S=C(NCc1cccc(Cl)c1)NC1CCCCC1	?	18µM*	?	-1%	i	-9%
CCc1ccc(-c2nn(CC(=O)NC3CCCCC3)c3c2cnc2ccc(F)cc23)cc1	10%	i	i	1%	i	-3%
CN(CC(=O)O)c1ccc(C=O)cc1	1%	i	i	.	.	4%
Cc1noc(C)c1S(=O)(=O)N1CCN(c2ccc(Cl)cc2)CC1	-8%	i	i	-9%	i	5µM*
O=C(CN1C(=O)COc2ccc(S(=O)(=O)N3CCCC3)cc21)N1CCN(c2ccccc2)CC1	-7%	i	i	.	.	-8%
COc1ccc(-c2cc(C(=O)OC(C)C(=O)Nc3c(C)n(C)n(-c4ccccc4)c3=O)c3ccccc3n2)cc1 (centres undefined)	-20%	i	i	7%	?	6%
Cn1nc(-c2ccc(N3CCCCC3)c(NC(=O)c3ccco3)c2)c2ccccc2c1=O	0%	?	8.2µM*	?	?	-16%
Cc1cc(C)nc(N2CCCC(C(=O)Nc3nnc(C)s3)C2)n1 (centres undefined)	-1%	18µM*	i	-6%	i	2%
O=C(Nc1sc2c(c1CN1CCOCC1)CCC2)c1ccc(F)cc1	-1%	2.1µM*	i	10%	i	-5%
Cc1oc2c(c(C)cc3oc(=O)c(CC(=O)NCc4ccc(F)cc4)c(C)c32)c1C	-12%	.	.	.	.	-8%
O=C(Nc1ccc2c(c1)OCCO2)C1CCN(S(=O)(=O)c2ccc(Br)s2)CC1	8%	10µM*	?	10%	i	-8%
Cc1nc(-c2cccnc2)sc1CCNS(=O)(=O)c1ccc(F)cc1	11%	?	i	-2%	i	-5%
CC1CCCC(NC(=S)NC(=O)c2ccccc2Br)C1C (centres undefined)	?	16µM*	26µM*	10%	i	-18%
O=C1/C(=C/c2ccncc2)CCc2ccccc21	?	15µM*	i	.	i	-99%
COc1cc(NC(=O)c2ccccc2-c2ccccc2)cc(OC)c1	-1%	12µM*	i	-3%	i	13%
CNc1nc(Nc2ccc(C)cc2C)c2sccc2n1	?	15µM*	18µM*	-31%	i	4%
CCc1ccc(NC(=O)Cn2cnc3nc4c(cc3c2=O)CCCC4)cc1	-3%	i	i	5%	i	8%
O=C(NC1CCN(Cc2ccccc2)CC1)c1cccc(S(=O)(=O)Nc2cc(C(F)(F)F)ccc2Cl)c1	-25%	23µM*	?	-10%	i	-34%
CCCn1c(=O)[nH]c(=O)c2c1nc(-c1ccc(OC(F)F)c(OC)c1)n2CCOC	-12%	i	i	1%	i	-33%
COc1cc(OC)c2c(-c3cccc(-c4ccc(N(C)C)cc4)c3)cc(=O)oc2c1	1.1µM*	?	2.6µM*	1%	i	-7%
CN(C)CCCNc1nc2cc(-c3ccc(F)cc3)sc2c(=O)n1C	?	i	i	20µM*	?	-85%
CC(=O)N1CCN(S(=O)(=O)c2cccc(C(=O)N3CCN(S(=O)(=O)c4c(C)c(C)cc(C)c4C)CC3)c2)CC1	-22%	i	i	.	i	-35%
CCS(=O)(=O)N1CCCC(c2nc(-c3cccc(OC)c3)no2)C1 (centres undefined)	0%	i	i	16%	i	1%
S=C(NCCc1ccccn1)Nc1ccc(Cl)c(Cl)c1	6%	23µM*	i	4%	i	7%
SMILES	TGFb inhibitor	KB-V1 MDR tox	KB-3-1 cytotox	ATXN2 expr inh	ATXN viability	HepG2 tox
O=C(NCc1ccc(F)cc1)C(=O)Nc1nc(C23CC4CC(CC(C4)C2)C3)cs1	13%	9.2µM*	?	-23%	i	-27%
Cc1onc(-c2ccccc2)c1-c1nnc(CN2CCN(S(=O)(=O)c3ccccc3F)CC2)o1	?	3.3µM*	?	-17%	i	-28%
Nc1cccc(Nc2nc(OC(C(F)(F)F)C(F)(F)F)nc(OC(C(F)(F)F)C(F)(F)F)n2)c1	?	23µM*	18µM*	-25%	i	11µM*
Cn1cnc2c1c(=O)[nH]c(=O)n2C	.	.	.	31µM*!	i	.
O=S(=O)(CCSc1nc2ccccc2o1)c1nc2ccccc2s1	?	i	i	28µM*	.	-102%
CCOC(=O)c1c(C)oc2nc(C)nc(NCc3cccc(Cl)c3)c12	16%	i	i	1%	i	2%
O=C(NCc1ccccc1)c1cc(C2COCCN2C(=O)C/C=C/c2ccccc2)on1 (centres undefined)	2%	i	i	6%	i	-6%
Cc1cccn2c(=O)c3cc(C(=O)NC4CCCCC4)n(C)c3nc12	4%	?	?	0%	i	-1%
Cc1ccc(S(=O)(=O)N2CCCC(c3nc(-c4ccc(C)o4)no3)C2)cc1 (centres undefined)	-21%	i	i	-13%	i	-18%
NC(Cc1ccc(Cl)cc1)c1csc(NC(=O)NCC2CCCCC2)n1 (centres undefined)	?	16µM*	?	?	35µM*	13µM*
COc1ccc(-n2nc3c(N4CCC(C(=O)NCc5cccc(F)c5)CC4)nnc(C)c3c2C)cc1	10µM*	i	i	?	?	16µM*
CC1CCC2(C1)N=C(Nc1nc3ccccc3o1)NC1=C2C(=O)CCC1 (centres undefined)	.	i	i	.	.	.
c1ccc(Cn2c(Cn3c(-c4cnccn4)nc4ccccc43)nc3ccccc32)cc1	.	9.2µM*	i	-28%	?	.
COc1ccccc1-c1nc2ccccc2nc1-c1ccccc1	-4%	i	i	-6%	i	-20%
C[C@@H]1COC(=O)[C@H](Cc2ccc(F)cc2)CC/C=C/C[C@@H](CC(=O)N[C@@H](CO)Cc2ccccc2)C(=O)N1	-3%	i	i	6%	i	-13%
